Values joined by “and” are separate entries in the source; they are usually repeats but may differ in a detail not shown here. Equal values may be shown once. Screen size: about 350,000 compounds; about 1,200 (0.34%) were called active. Not shown: some 3% with an inconclusive outcome. Calls follow the shape of the dose curve; as a rule, active = well fitted inhibition curve with a large enough effect; inconclusive = small, poorly fitted or top-dose-only effect; inactive = no such curve, though single readings can be large or run the other way. Only a selection was taken, and actives are over-represented in it overall. Some compounds were tested as several samples or in several runs, with calls that do not always agree.
molecular target: DNA repair nuclease/redox regulator APEX1 (Homo sapiens) (UniProt P27695); test: qHTS Assay for Inhibitors of the Human Apurinic/apyrimidinic Endonuclease 1 (APE1); conditions: recombinant APE1, TAMRA/BHQ-2 abasic DNA cleavage fluorescence; activity change, negative = inhibition: at 65.8 µM (top of the series); also: nearly all actives have a fitted effect of over 55% in size;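 as to activity change, negative = inhibition: plate controls were vehicle for no effect and reference inhibitor for full effect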
Outline: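 Readout is kinetic fluorescence (ex 525, em 598 nm) from cleavage of 50 nM TAMRA/BHQ-2 THF abasic duplex by 0.75 nM APE1, compound added 15 min beforehand at RT.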
Potency is read from the fitted curve at half-maximal effect.

DNA repair nuclease/redox regulator APEX1 (Homo sapiens), sequence (P27695 whole entry, looked up): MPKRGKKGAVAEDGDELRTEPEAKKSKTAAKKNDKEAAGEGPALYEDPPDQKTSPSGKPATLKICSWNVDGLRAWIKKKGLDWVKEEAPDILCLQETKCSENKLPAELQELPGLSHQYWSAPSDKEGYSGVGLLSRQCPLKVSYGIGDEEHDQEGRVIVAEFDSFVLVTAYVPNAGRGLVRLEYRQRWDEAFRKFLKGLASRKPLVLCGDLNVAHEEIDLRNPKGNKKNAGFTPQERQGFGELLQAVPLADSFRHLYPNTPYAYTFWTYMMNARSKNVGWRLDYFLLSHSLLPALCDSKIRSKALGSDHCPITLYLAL

SMILES | activity change, negative = inhibition | Potency
C=C(C(C)=O)C(O)c1ccc([N+](=O)[O-])cc1 (stereo not given) | -1.09% (inactive) | 
CCCCC/C=C\C/C=C\CCCCCCCCCC(=O)NCC(=O)O | 3.32% (inactive) | 
Cc1cccc2c3c(ccc12)C1=C(C(=O)C3=O)C(C)CO1 (stereo not given) | 9.79% (inactive) | 
O=c1c(-c2cc(F)cc(F)c2)nc2cnc(Oc3ccccc3)nc2n1C[C@H]1CCCO1 | 3.92% (inactive) | 
O=C(Cc1c(O)c2ccccc2[nH]c1=O)NCc1ccccc1 | -2.72% (inactive) | 
O=C(O)CC(C(=O)O)C(CC(=O)O)C(=O)O (stereo not given) | 15.8% (inactive) | 
CN[C@@H]1[C@H](O[C@H]2[C@H](O[C@H]3[C@H](O)[C@@H](O)[C@H](N=C(N)N)[C@@H](O)[C@@H]3N=C(N)N)O[C@@H](C)[C@]2(O)CO)O[C@@H](CO)[C@H](O)[C@H]1O | 0.585% (inactive) | 
CCCn1c(C)nc2c(NCCCCN(CC)CC)nc(C)nc21 | -4.94% (inactive) | 
CCCCC[C@H](O)/C=C/[C@@H]1[C@@H](CC(=O)CCC(=O)O)[C@@H](O)C[C@H]1O | 1.56% (inactive) | 
CCC[C@@H]1C[C@@]1(CCC)C(NC(=O)c1ccc(-c2ccccc2)cc1)c1cccc(Cl)c1 (stereo not given in full) | -0.889% (inactive) | 
CC[C@H](C)[C@@H](NC(=O)O[C@@H]1C(=O)c2cc(OC)ccc2O[C@H]1c1cccc(OC)c1)C(=O)OC | -2.71% (inactive) | 
C[C@H]1Cc2c(-c3ccccc3)nc3c(c2CO1)CN(C(=O)C1CC1)CC3 | -1.16% [at 12.4 µM] (inactive) | 
COc1cc([C@H](Cc2ccccc2)NC(C)=O)oc(=O)c1 |  | 28.2 µM (active)
CC/C=C/C/C=C/C/C=C/CCCCCCCC(=O)OCC | -3.48% (inactive) | 
O=C(OCC(COC(=O)c1ccccc1)(COC(=O)c1ccccc1)COC(=O)c1ccccc1)c1ccccc1 | 5.41% (inactive) | 
COCCNC(=O)c1snc2ccc(Cl)cc12 | -2.23% (inactive) | 
CC(N)(C(=O)O)c1ccc(-c2nn[nH]n2)cc1 (stereo not given) | 7.06% (inactive) | 
Cc1cc(C)cc(OCC(=O)NC(C)c2ccccc2)c1 (stereo not given) | -52.8% (active) | 
COc1ccc(/C=C(\C#N)C(=O)OCC(=O)N(C)C2CCS(=O)(=O)C2)cc1 (stereo not given) | -0.493% (inactive) | 
O=C1N[C@@H](c2ccccc2)COC(=O)[C@H](Cc2ccc(F)cc2)C/C=C\C[C@@H]1CC(=O)N(CCO)Cc1ccccc1 | 27.2% (inactive) | 
CC(C)C[C@@H](CC(=O)N[C@@H](CCC(=O)O)CC(=O)O)NC(=O)[C@@H]1CCCC[C@H]1NC(=O)C[C@@H](NC(=O)C[C@H](Cc1c[nH]c2ccccc12)NC(=O)[C@@H]1CCCC[C@H]1N)C(C)C | -3.05% (inactive) | 
CC(=O)OCC1OC(C#Cc2ccccc2Cl)C=CC1OC(C)=O (stereo not given) | -9.65% [at 12.4 µM] (inactive) | 
COc1cccc(-c2cc(NCCc3c[nH]c4ccc(OC)cc34)ncn2)c1 | 3.71% (inactive) | 
CCOC(=O)c1ccc[n+](CC(=O)Nc2ccccc2OC(F)F)c1 | 0.0835% (inactive) | 
C=C1C([C@@]2(C)C(OC(C)=O)CC(=O)O[C@@](C)(COC(C)=O)C2CC(=O)OC)C(OC=O)C(OC(=O)C(O)C(C)CC)[C@]2(C)C(c3ccoc3)CC(=O)C12O (stereo not given in full) | -3.23% (inactive) | 
COc1cccc(S(=O)(=O)NCc2ccc(C(=O)NCc3ccccn3)cc2)c1 | 7.86% (inactive) | 
Cc1ccc(NC(=O)O[C@@H]2C(=O)c3cc(Br)ccc3O[C@H]2c2ccc3c(c2)OCO3)cc1Br | 0.243% (inactive) | 
C=C1C(=O)C23C(O)C1CCC2[C@]12COC3(O)C(O)C1C(C)(C)CC[C@H]2O (stereo not given in full) | -2.57% (inactive) | 

SMILES | activity change, negative = inhibition | Potency
CC(C)(C)OC(=O)C[C@@H]1C/C=C\C[C@@H](CC(=O)NCCO)C(=O)N[C@H](Cc2c[nH]c3ccccc23)COC1=O |  | 15 µM (active)
c1ccc(CSc2nnc(-c3ccco3)c(-c3ccco3)n2)cc1 |  | 10 µM (active)
CCOC(=O)C1=NOC(Cn2cc(C(C)=O)c(=O)[nH]c2=O)C1 (stereo not given) | 1.23% (inactive) | 
Cc1ccc(-c2nn(-c3ccccc3)cc2/C=C2\SC(=S)N(CCCCCC(=O)O)C2=O)o1 | -84.3% (inactive) | 
COc1ccc(Cl)cc1NC(=O)CCS(=O)(=O)c1ccc(Br)cc1 |  | 11.9 µM (active)
COC(=O)c1ccc(C(NC(=O)OCc2ccccc2)/C(C)=C/[C@@H](C)C(=O)NCc2cc(C)on2)cc1 (stereo not given in full) | 0.278% (inactive) | 
CN(C(=O)COC(=O)c1cc(-c2ccco2)nc2ccccc12)C1CCS(=O)(=O)C1 (stereo not given) |  | 7.94 µM (active)
NC(=O)C1CCN(c2nc(-c3cccc(F)c3)cs2)CC1 | 16.9% (inactive) | 
O=C(O)c1ccc(/C=C2/SC(=S)N(c3cccc(C(F)(F)F)c3)C2=O)cc1 | 20.2% (inactive) | 
CC(C)(C)n1ncc2c(=O)n(Cc3ccc(C(=O)c4ccccc4)cc3)cnc21 | -0.344% (inactive) | 
Cc1cc(C)c2nc(-c3ccco3)cc(C(=O)O)c2c1 |  | 7.08 µM (active)
C=CC1=C(C(=O)O)N2C(=O)[C@@H](NC(=O)/C(=N\OCC(=O)O)c3csc(N)n3)[C@H]2SC1 |  | 11.9 µM (active)
O=C(NCCc1ccco1)c1nn(Cc2ccccc2)c(=O)c2ccccc12 | -6.32% (inactive) | 
C=C1CCN(C(CC(C)C)C(=O)N2CCOCC2)S(=O)(=O)c2ccccc21 (stereo not given) | 2.97% (inactive) | 
CC(=O)Oc1c2c(c3c(c1CC=C(C)C)O[C@@]14C(=CC5CC1C(C)(C)OC4(C/C=C(\C)C(=O)O)C5=O)C3=O)OC(C)(CCC=C(C)C)C=C2 (stereo not given in full) | -5.43% (inactive) | 
COc1ccc2c(=O)cc(-c3ccccc3)oc2c1O | -7.77% (inactive) | 
C[N+](C)(CCCCCC[N+](C)(C)CCCN1C(=O)c2cccc3cccc(c23)C1=O)CCCN1C(=O)c2cccc3cccc(c23)C1=O |  | 10 µM (active) and 4.74 µM (active)
CS(=O)(=O)NC(=O)CCC/C=C\C[C@H]1C(=O)C[C@@H](O)[C@@H]1/C=C/[C@H](O)COc1ccccc1 | 1.1% (inactive) | 
O=c1c(O)c(Br)ccc2c(Br)c(O)c(O)c(O)c12 |  | 1.12 µM (active)
O=C(NCc1ccccn1)c1ccc2nc(-c3ccco3)c(-c3ccco3)nc2c1 |  | 10 µM (active)
COc1ccc2[nH]c(C(=O)N3CCN(C)CC3)c(C)c2c1 | -10.7% (inactive) | 
CC/C=C\C/C=C\C/C=C\C/C=C\C/C=C\C/C=C\CCC(=O)NCCc1ccc(O)c(O)c1 | -1.09% (inactive) | 
Oc1cc(O)c2c(c1)OC(c1ccc(O)c(O)c1)C(O)C2 (stereo not given) |  | inactive and 3.16 µM (active)
O=C(CSc1nnc(-c2ccco2)n1-c1ccccc1)NCCc1ccccc1 | -4.34% (inactive) | 
O=c1c(-c2ccc(F)cc2)nc2cnc(N3CCNCC3)nc2n1Cc1cccs1 | 12.1% (inactive) | 
CN(C(=O)COC(=O)Cc1ccccc1[N+](=O)[O-])C1CCS(=O)(=O)C1 (stereo not given) | 8.91% (inactive) | 
COC(=O)C(C(=O)OC)[C@@H](NC=O)c1ccccc1 | 0.907% (inactive) | 

Source: PubChem BioAssay AID2517 (National Center for Advancing Translational Sciences (NCATS), 2010)
